# Experimental data taken from the supplement of paper PMC10849652.
# The full data set covers some 8,800 targets. This sample favours those with a hit. About 0.5% of all pairs of compound and target were hits. Values without a mark were called inactive.
# What was measured:
# Assay in all cases: log2 fold change, soluble protein after heating vs DMSO (PISA); higher = thermal stabilisation; K562 lysate, 10 uM; active = over 0.2 and 3.5 SD of the protein, either way, in both replicates (recomputed)
# alvocidib = compound: CN1CC[C@H](c2c(O)cc(O)c3c(=O)cc(-c4ccccc4Cl)oc23)[C@H](O)C1 [alvocidib]
# In short: (§1)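 To prepare the extract, K562 pellets were dounce-homogenised in PBS pH 7.4 with 1 mM MgCl2, giving crude material at 1 mg/mL protein. This was treated with 10 μM compound for 30 min, then heated in aliquots for 3 min over 48°C-58°C before pooling and addition of NP-40 to 0.5% at 4°C. Centrifugation at 21,000xg for 90 min left soluble protein in the supernatant, which TMTpro 16plex LC-MS/MS quantified with equalised channel sums. Results are log-two fold changes in thermal stability compared with solvent controls, from duplicates.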
# Tubastatin A = compound: CN1CCc2c(c3ccccc3n2Cc2ccc(C(=O)NO)cc2)C1 [Tubastatin A]
# In short: as §1
# [1] = compound: CNC(=O)C1=CC=CC=C1NC2=NC(=NC=C2Cl)NC3=C(C=C(C=C3)N4CCOCC4)OC
# In short: as §1
# defactinib = compound: CNC(=O)c1ccc(Nc2ncc(C(F)(F)F)c(NCc3nccnc3N(C)S(C)(=O)=O)n2)cc1 [defactinib]
# In short: as §1
# [2] = compound: CNc1nc(-c2ccc3c(N)n[nH]c3c2)cc(N2C[C@@H](C(=O)NC3CCCCC3)CC[C@H]2C)n1
# In short: as §1
# encorafenib = compound: COC(=O)N[C@@H](C)CNc1nccc(-c2cn(C(C)C)nc2-c2cc(Cl)cc(NS(C)(=O)=O)c2F)n1 [encorafenib]
# In short: as §1
# [3] = compound: COC(=O)[C@H](CCSC)NC(=O)C1=C(C=C(C=C1)NC[C@H](CS)N)C2=CC=CC=C2
# In short: as §1
# alisertib = compound: COc1cc(Nc2ncc3c(n2)-c2ccc(Cl)cc2C(c2c(F)cccc2OC)=NC3)ccc1C(=O)O [alisertib]
# In short: as §1
# [4] = compound: COc1cc2nc(-c3cc(F)ccc3O)nc(N[C@@H]3CNC[C@H]3C(C)(C)O)c2cc1OC
# In short: as §1
# gefitinib = compound: COc1cc2ncnc(Nc3ccc(F)c(Cl)c3)c2cc1OCCCN1CCOCC1 [gefitinib]
# In short: as §1
# UniProt Q93096, sequence (Q93096 whole entry, looked up): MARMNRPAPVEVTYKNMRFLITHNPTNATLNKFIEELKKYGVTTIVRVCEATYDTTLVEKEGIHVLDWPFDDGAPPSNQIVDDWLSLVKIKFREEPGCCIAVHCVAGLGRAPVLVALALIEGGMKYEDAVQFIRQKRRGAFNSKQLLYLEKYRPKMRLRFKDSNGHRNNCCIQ
# UniProt Q16512, sequence (Q16512 whole entry, looked up): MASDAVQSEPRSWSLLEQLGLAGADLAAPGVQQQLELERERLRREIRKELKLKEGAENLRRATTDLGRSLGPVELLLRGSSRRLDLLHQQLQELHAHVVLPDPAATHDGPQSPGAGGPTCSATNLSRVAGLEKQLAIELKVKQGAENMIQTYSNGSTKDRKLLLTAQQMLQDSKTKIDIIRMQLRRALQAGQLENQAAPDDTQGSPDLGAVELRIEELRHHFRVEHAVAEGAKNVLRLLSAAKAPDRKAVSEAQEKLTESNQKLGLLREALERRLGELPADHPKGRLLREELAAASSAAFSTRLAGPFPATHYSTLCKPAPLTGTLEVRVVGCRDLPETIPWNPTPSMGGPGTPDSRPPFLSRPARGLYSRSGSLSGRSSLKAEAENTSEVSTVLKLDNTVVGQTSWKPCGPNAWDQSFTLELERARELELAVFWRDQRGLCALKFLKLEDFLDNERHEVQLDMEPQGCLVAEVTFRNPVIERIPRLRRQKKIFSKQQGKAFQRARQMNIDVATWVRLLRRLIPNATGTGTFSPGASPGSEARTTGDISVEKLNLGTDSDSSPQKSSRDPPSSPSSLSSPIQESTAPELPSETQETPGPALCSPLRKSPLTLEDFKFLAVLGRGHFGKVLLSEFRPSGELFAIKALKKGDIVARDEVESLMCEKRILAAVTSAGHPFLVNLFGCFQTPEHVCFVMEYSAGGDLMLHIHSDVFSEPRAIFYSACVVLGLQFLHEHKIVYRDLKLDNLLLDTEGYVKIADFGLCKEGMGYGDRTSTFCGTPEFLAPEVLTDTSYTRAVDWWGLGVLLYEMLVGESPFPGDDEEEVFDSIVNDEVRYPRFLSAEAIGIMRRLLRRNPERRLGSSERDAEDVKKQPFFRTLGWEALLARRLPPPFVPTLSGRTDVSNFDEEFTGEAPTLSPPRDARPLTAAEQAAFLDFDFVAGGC
# UniProt O43741, sequence (O43741 whole entry, looked up): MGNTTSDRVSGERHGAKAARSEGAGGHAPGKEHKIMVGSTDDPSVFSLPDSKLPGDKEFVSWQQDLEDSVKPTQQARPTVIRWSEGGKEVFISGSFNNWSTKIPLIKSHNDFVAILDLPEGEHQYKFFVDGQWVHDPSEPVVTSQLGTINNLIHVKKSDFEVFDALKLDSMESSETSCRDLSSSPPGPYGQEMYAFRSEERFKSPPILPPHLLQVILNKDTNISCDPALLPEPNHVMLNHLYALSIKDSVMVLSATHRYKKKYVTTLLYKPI
# UniProt Q16875, sequence (Q16875 whole entry, looked up): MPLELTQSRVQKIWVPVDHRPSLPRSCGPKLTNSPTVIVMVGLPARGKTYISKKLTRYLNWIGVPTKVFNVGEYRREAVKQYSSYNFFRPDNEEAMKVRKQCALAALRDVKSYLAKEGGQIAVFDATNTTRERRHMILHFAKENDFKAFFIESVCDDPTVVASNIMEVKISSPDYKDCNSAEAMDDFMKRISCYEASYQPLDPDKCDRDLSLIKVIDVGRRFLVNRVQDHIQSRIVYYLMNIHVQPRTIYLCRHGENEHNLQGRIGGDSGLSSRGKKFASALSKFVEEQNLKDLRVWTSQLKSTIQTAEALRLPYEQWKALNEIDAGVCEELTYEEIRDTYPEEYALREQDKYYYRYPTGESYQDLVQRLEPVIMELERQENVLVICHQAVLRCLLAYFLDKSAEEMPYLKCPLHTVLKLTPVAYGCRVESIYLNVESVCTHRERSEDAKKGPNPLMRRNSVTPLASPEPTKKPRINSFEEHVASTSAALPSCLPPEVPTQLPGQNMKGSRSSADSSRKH
# UniProt Q9Y244, sequence (Q9Y244 whole entry, looked up): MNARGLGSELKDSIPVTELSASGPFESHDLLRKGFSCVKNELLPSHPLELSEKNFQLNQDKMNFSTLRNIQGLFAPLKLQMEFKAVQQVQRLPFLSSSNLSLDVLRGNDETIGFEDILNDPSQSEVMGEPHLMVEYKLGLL
# UniProt Q9Y570, sequence (Q9Y570 whole entry, looked up): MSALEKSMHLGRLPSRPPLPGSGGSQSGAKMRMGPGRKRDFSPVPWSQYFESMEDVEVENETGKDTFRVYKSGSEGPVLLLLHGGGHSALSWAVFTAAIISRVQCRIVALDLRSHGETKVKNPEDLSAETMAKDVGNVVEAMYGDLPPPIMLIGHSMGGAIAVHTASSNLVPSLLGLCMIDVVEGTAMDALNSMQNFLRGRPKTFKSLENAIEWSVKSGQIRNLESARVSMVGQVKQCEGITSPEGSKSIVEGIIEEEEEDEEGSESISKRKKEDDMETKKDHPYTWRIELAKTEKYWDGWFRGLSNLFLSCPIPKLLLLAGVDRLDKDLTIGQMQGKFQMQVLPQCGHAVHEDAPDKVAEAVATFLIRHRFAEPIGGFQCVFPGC
# UniProt P42338, sequence (P42338 whole entry, looked up): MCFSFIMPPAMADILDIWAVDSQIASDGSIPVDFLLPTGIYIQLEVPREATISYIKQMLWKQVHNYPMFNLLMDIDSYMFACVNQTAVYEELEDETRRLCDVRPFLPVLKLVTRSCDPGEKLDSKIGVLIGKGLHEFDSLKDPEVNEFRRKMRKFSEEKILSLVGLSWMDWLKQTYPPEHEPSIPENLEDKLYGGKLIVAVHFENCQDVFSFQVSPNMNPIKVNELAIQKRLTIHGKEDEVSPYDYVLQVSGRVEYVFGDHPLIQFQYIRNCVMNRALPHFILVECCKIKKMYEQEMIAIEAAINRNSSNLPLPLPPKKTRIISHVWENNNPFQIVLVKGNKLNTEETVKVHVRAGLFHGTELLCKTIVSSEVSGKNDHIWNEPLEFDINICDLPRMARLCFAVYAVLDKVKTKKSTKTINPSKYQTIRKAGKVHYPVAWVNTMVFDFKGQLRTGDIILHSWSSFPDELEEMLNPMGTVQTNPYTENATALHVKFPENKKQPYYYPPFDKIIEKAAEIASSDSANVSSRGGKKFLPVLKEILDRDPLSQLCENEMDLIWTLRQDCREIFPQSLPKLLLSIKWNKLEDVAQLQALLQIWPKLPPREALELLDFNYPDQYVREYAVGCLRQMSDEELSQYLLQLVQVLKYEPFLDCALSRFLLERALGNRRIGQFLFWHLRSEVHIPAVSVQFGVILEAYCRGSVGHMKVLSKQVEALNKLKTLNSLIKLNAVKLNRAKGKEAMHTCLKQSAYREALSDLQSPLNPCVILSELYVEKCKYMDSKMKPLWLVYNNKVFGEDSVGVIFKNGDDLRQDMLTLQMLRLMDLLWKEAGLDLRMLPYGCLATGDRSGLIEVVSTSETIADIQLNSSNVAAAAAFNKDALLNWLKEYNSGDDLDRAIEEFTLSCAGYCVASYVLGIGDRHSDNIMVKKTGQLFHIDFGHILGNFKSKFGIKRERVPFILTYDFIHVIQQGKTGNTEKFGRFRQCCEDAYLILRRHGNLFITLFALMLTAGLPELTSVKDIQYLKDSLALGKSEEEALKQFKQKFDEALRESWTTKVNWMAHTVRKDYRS
# UniProt P27986, sequence (P27986 whole entry, looked up): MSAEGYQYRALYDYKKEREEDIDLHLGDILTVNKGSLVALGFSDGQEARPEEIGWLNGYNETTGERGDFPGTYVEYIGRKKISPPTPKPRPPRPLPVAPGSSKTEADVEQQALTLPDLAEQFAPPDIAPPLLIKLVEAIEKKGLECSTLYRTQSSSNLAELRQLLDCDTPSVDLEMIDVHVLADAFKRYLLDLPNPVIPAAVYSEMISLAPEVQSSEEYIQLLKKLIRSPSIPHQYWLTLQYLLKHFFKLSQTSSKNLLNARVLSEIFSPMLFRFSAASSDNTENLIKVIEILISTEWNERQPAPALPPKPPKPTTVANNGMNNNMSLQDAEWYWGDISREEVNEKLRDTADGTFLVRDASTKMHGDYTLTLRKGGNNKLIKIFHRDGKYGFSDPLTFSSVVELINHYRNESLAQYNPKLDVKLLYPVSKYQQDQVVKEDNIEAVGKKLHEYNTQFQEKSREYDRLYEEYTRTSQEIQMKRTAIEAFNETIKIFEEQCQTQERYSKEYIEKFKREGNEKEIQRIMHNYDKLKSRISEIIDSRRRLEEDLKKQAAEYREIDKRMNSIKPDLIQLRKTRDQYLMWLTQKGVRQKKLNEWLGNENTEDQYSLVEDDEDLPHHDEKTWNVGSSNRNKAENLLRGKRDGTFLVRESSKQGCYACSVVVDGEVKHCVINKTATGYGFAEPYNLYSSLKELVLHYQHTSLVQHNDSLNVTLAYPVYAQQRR
# UniProt P48147, sequence (P48147 whole entry, looked up): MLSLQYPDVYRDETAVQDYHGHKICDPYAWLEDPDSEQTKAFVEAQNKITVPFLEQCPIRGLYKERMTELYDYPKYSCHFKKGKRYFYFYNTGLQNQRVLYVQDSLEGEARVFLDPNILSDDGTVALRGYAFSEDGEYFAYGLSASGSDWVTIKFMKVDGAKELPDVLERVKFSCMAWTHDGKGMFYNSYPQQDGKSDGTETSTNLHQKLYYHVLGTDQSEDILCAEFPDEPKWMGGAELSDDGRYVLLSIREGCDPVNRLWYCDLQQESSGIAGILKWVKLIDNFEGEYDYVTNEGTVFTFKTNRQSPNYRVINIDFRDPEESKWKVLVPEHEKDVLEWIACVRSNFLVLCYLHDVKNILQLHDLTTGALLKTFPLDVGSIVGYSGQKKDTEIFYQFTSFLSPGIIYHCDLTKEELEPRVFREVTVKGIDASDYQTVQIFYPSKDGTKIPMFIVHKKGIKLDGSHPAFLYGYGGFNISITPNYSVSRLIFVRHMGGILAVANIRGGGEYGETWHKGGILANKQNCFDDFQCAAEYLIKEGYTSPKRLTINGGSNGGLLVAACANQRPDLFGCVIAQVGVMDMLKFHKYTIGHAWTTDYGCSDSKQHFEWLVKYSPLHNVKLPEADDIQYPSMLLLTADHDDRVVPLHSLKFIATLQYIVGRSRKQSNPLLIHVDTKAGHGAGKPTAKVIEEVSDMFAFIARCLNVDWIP
Target,log2 fold change (alvocidib),log2 fold change (Tubastatin A),log2 fold change [1],log2 fold change (defactinib),log2 fold change [2],log2 fold change (encorafenib),log2 fold change [3],log2 fold change (alisertib),log2 fold change [4],log2 fold change (gefitinib)
PRKAB2 (UniProt O43741),-0.122,-0.016,0.286,0.057,0.062,-0.04,-0.09,-0.062,0.058,-0.126
PUS3 (UniProt Q9BZE2),0.094,-0.181,0.035,-0.089,-0.117,0.06,0.04,0.01,-0.021,0.041
POMP (UniProt Q9Y244),0.072,-0.061,0.035,0.024,-0.03,0.074,-0.002,-0.013,-0.033,-0.093
POLD3 (UniProt Q15054),0.041,-0.032,0.099,-0.033,-0.03,0.021,0.048,-0.025,0.007,-0.018
PPIL2 (UniProt Q13356),-0.006,-0.1,-0.006,-0.024,0.056,-0.004,0.036,-0.018,0.027,0.005
PIK3CB (UniProt P42338),-0.002,-0.123,0.056,-0.044,-0.013,-0.02,-0.126,-0.01,-0.011,-0.019
PIK3R1 (UniProt P27986),0.032,-0.037,0.075,-0.066,-0.039,-0.025,-0.111,0.078,0.023,-0.045
POLR2M (UniProt P0CAP2),-0.002,0.031,0.021,0.037,0.035,0.33 (active),-0.047,-0.011,0.019,0.027
PIK3R2 (UniProt O00459),0.023,-0.086,0.027,0.017,-0.009,0.009,-0.225,0.008,0.02,-0.052
PFAS (UniProt O15067),-0.015,-0.01,0.009,0.022,0,-0.004,0.119,0.009,-0.011,-0.009
PRKACA (UniProt P17612),-0.118,0.008,0.034,0.177,0.082,-0.052,-0.059,0.027,0.558 (active),-0.01
PRIM2 (UniProt P49643),-0.008,-0.138,0.033,-0.01,0.009,-0.002,0.035,-0.017,-0.009,0.01
PRKRA (UniProt O75569),0.024,-0.254,0.028,0.02,-0.009,-0.001,0.146,-0.019,-0.004,-0.006
PHKG2 (UniProt P15735),0.107,-0.044,0.268,0.001,0.033,-0.039,0.056,-0.045,0.192,0.03
PFKFB3 isoform 4 (UniProt Q16875),-0.012,-0.05,0.058,-0.006,0.012,0.041,-0.137,-0.01,0,-0.01
PPOX (UniProt P50336),-0.004,-0.124,0.257,-0.03,0.107,-0.017,0.076,0.005,-0.035,-0.043
PIK3C3 (UniProt Q8NEB9),-0.081,0.02,-0.019,-0.004,-0.046,-0.016,0.015,0.012,0.048,-0.037

Target,log2 fold change (alvocidib),log2 fold change (Tubastatin A),log2 fold change [1],log2 fold change (defactinib),log2 fold change [2],log2 fold change (encorafenib),log2 fold change [3],log2 fold change (alisertib),log2 fold change [4],log2 fold change (gefitinib)
PRAME (UniProt P78395),0.034,-0.111,0.024,0.006,-0.006,-0.001,0.13,0.014,0.009,-0.007
PI4KA (UniProt P42356),-0.006,-0.165,0.035,0.006,-0.029,0.026,-0.005,0.028,0.019,0
PTGS1 isoform 6 (UniProt P23219),-0.154,0.023,-0.052,-0.119,-0.057,-0.008,0.027,-0.051,0.021,-0.011
PELO (UniProt Q9BRX2),0.149,-0.086,0.026,-0.022,-0.043,0.056,0.084,0.008,0.006,0.006
PTP4A1 (UniProt Q93096),0.05,0.033,0.023,0.033,0.023,0.006,-0.006,-0.056,-0.015,0.049
PDXK (UniProt O00764),-0.031,-0.005,0.027,0.047,0.06,-0.032,-0.012,-0.038,0.016,-0.022
PKN1 isoform 2 (UniProt Q16512),-0.036,-0.056,-0.001,-0.079,-0.003,0.075,0.116,-0.009,-0.1,-0.005
PDIA4 (UniProt P13667),0.025,0.05,-0.008,-0.042,-0.012,-0.011,-0.027,-0.007,-0.001,-0.011
PDXDC1 (UniProt Q6P996),-0.005,-0.065,-0.007,0.034,0.088,0.058,0.085,0.049,-0.006,0.032
PIR (UniProt O00625),0.006,0.019,-0.011,-0.032,0.012,0.003,-0.07,0.016,-0.008,-0.012
PRC1 (UniProt O43663),0.002,-0.157,0.043,-0.012,0.012,0.031,0.255 (active),0.045,-0.032,0.049
PHGDH (UniProt O43175),0.028,-0.415 (active),-0.081,0.022,0.018,0.006,-0.439 (active),0.004,0.006,-0.016
PREP (UniProt P48147),0.018,-0.021,0.018,0.005,-0.019,-0.024,0.361 (active),-0.011,0.013,-0.012
PYCR2 (UniProt Q96C36),-0.052,0.041,0.004,0.001,0.011,-0.005,-0.038,0.013,-0.001,-0.005
PPME1 isoform 4 (UniProt Q9Y570),0.01,0.024,0.008,0.024,0.002,-0.001,-0.066,0.031,0.005,0.002
PIK3CD (UniProt O00329),-0.105,0.012,0.021,0.052,-0.047,,,-0.027,0.027,
